Measurements as given in PubChem BioAssay (NCI).
About 83,000 compounds went through this panel and 20% of them were active in at least one assay; those are over-represented in the sample as a whole.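 Each cell line was grown in a 96-well plate and treated with one concentration of compound for 48 hours. Values below 10 were considered active.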

Experiments:
Assay in all cases: NCI-60 one-dose screen, 48 h (100 = growth as untreated, 0 = no growth, -100 = all killed)
NCI-H23 lung = details: 10 µM unless noted
NCI-H226 lung = details: 10 µM unless noted
DU-145 prostate = details: 10 µM unless noted
MDA-MB-231 breast = details: 10 µM unless noted
SF-268 CNS = details: 10 µM unless noted
M14 melanoma = details: 10 µM unless noted
HCT-15 colon = details: 10 µM
PC-3 prostate = details: 10 µM unless noted
UACC-62 melanoma = details: 10 µM unless noted
LOX IMVI melanoma = details: 10 µM unless noted
SK-MEL-28 melanoma = details: 10 µM unless noted
OVCAR-8 ovarian = details: 10 µM unless noted
SK-OV-3 ovarian = details: 10 µM unless noted
OVCAR-3 ovarian = details: 10 µM unless noted
NCI/ADR-RES ovarian = details: 10 µM unless noted
SW-620 colon = details: 10 µM unless noted
MCF7 breast = details: 10 µM unless noted
KM12 colon = details: 10 µM unless noted
HT29 colon = details: 10 µM unless noted
OVCAR-5 ovarian = details: 10 µM unless noted

Measured: growth

CC1(CF)NC(=O)NC1=O (stereo not drawn)
inactive: NCI-H23 lung 103% | NCI-H226 lung 119% | DU-145 prostate 116% | MDA-MB-231 breast 99.1% | SF-268 CNS 104% | M14 melanoma 104% | HCT-15 colon 105% | PC-3 prostate 101% | UACC-62 melanoma 96.8% | LOX IMVI melanoma 100% | SK-MEL-28 melanoma 111% | OVCAR-8 ovarian 102% | SK-OV-3 ovarian 109% | OVCAR-3 ovarian 115% | NCI/ADR-RES ovarian 107% | SW-620 colon 106% | MCF7 breast 92.7% | KM12 colon 106%

CC12CCC3C(CC=C4CC(O)CCC43C)C1C/C(=C\N1CCOCC1)C2=O (stereo not drawn)
inactive: NCI-H23 lung 111% | NCI-H226 lung 93.2% | DU-145 prostate 110% | MDA-MB-231 breast 106% | SF-268 CNS 109% | M14 melanoma 112% | HCT-15 colon 99.9% | HT29 colon 105% | PC-3 prostate 96.4% | UACC-62 melanoma 104% | LOX IMVI melanoma 105% | SK-MEL-28 melanoma 106% | OVCAR-8 ovarian 100% | OVCAR-5 ovarian 98.1% | SK-OV-3 ovarian 111% | OVCAR-3 ovarian 116% | NCI/ADR-RES ovarian 106% | SW-620 colon 105% | MCF7 breast 92.2% | KM12 colon 108%

CNC(=O)Oc1cccc(OC)c1
inactive: NCI-H23 lung 101% | NCI-H226 lung 102% | DU-145 prostate 115% | MDA-MB-231 breast 93.3% | SF-268 CNS 118% | M14 melanoma 107% | HCT-15 colon 112% | HT29 colon 103% | PC-3 prostate 109% | UACC-62 melanoma 100% | LOX IMVI melanoma 100% | SK-MEL-28 melanoma 111% | OVCAR-8 ovarian 108% | OVCAR-5 ovarian 113% | SK-OV-3 ovarian 118% | OVCAR-3 ovarian 121% | NCI/ADR-RES ovarian 106% | SW-620 colon 111% | MCF7 breast 101% | KM12 colon 112%
